According to the supplement of paper PMC11417369:
Over roughly 25,000 sequences, “ln(normalized median fluorescence intensity)” has its median near 7.1; the highest 2% begin near 10. Only a selection was taken, and the highest values are over-represented in it overall.

System: PfSIP2 AP2 domain 1 (GST-tagged)
Assay: gcPBM binding intensity (ln(normalized median fluorescence intensity)); higher = stronger DNA binding
Outline: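 Using an Agilent 4 × 180k array, primer-extended double-stranded 36-bp intergenic genomic probes and negative controls were exposed for 1 h to GST-fused P. falciparum DNA-binding domains expressed in E. coli. Binding was carried out in 1× PBS with 1% milk, 0.2 mg/ml BSA, 0.5% salmon testes DNA and 0.03% Triton X-100, and protein was detected with Alexa488 anti-GST antibody and a 488 nm scan. Binding intensity is the highest Masliner-normalised natural-log median intensity across replicate spots of either probe orientation.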

| Sequence | gcPBM binding intensity (ln) |
| --- | --- |
| AACTCATAGCGGTGTGCACACAAAAAATTAAAAAAA [CACACA_site3033] | 8.94 |
| CATACATACAGATATACACACATATATAATAATATA [CACACA_site5477] | 7.14 |
| TTTAAATACAGACATACACACATACACGCACATATA [CACACA_site6400] | 7.17 |
| AAATATTATAAAAAGGTGCATTTTTATTATATGAGT | 11 |
| CCCATGCATTTTTGCACACACATATATTTATAAATA [CACACA_site6785] | 8.16 |
| AGAAAAATAAACAAATGTACAAATTATTACTATATA [XGTACX_site1087] | 6.8 |
| AAAAAAAAATACATATGTACTTATGTATAATGTTGT [XGTACX_site8104] | 7.14 |
| ACACTTAAATATTGTTGTACAAAATGATAAAATGTA [XGTACX_site4588] | 7.13 |
| ACATATATATATATATATAATATTTTATATTTATTA [CACACA_negctrl_site713] | 7.49 |
| CTTTTATGAAACAGTGCACACATAAAAATATATACA [CACACA_site8981] | 11.3 |
| TGCAAAAAATTCCACACACACACACGCATATAAATA [CACACA_site6696] | 7.27 |
| TAATATATAACGTGCACACACACATTTACGTATGAA [CACACA_site1832] | 9.88 |
| GTTAACAAATAATGCACACAAATGGATAAAATTATA [CACACA_site3725] | 7.68 |
| TTTATATTAATTGATGTGCACTGAAATATTTGTCCA [GTGCAC_site9655] | 10.2 |
| TATATGTTTACTTAATGTACTTACATTTTTATAACA [XGTACX_site1100] | 6.91 |
| TTCTTCAATATATTCTTACACACTTAAAAAAAAAAA [CACACA_site228] | 7.5 |
| AATAATATTTATTTTTGTACATATGTGCATTATAAA [XGTACX_site3682] | 7.13 |
| ACTTGTTTTCAATGTAAAATACAATTTTCATTTATT [CACACA_negctrl_site435] | 7.08 |
| AGAACATGCAAACATGCACACAGAAAAAAAAAATAT [CACACA_site8442] | 8.26 |
| TTATTTTTATATTTCACACACATATACTTTTACATA [CACACA_site4097] | 7.28 |
| TTATATAAAGAATGTACACACAGAAATGCACAGACA [CACACA_site5288] | 8.26 |
| TTATTTTAATTTTTGGTGCATATTCAAGTGTACCTT [GTGCAC_site9791] | 9.68 |
| TTTTTTTTTTTTTTTGTGCACAATATAATTTTTAAT [GTGCAC_site9747] | 8.64 |

| Sequence | gcPBM binding intensity (ln) |
| --- | --- |
| TTTTATAAACAGAGGGGTACGGGAAAAAAAAAAAAA [XGTACX_site1480] | 7.11 |
| AACATATATAAATACACACACATATATATATGAAAT [CACACA_site4312] | 7.05 |
| TTTATATACACACAGAAGAACAGAAATATTATATAT [TGCATGCA_negctrl_site483] | 7.2 |
| AAATAACAAAAGAAGGTGCTCATAAAAATTCATACA [GTGCAC_site9864] | 8.23 |
| TTAAAAGTTATGGATACACACATATAAATATAGATT [CACACA_site7175] | 6.77 |
| TTATCATTTGCCATTGTGCACTTATATGCTCACATT | 10.2 |
| TGGGAAAAAATATATGCACACCCCCCAAAAAAAAAA [CACACA_site8696] | 10.8 |
| GACTACACACAAGGGTGTACATATATATTATATATA [XGTACX_site2247] | 7.31 |
| TTTTGTTTTAATTTTATTTGATTTTATTTGATTTAT [CACACA_negctrl_site692] | 6.69 |
| GTGTTGGGAAAAGGCATGCACTTTTTTTTTTTTTTT | 9.34 |
| CATACACAAGAAAATTCACACACACCCATATATATA [CACACA_site9288] | 7.73 |
| TTTATGAAACAGTGCACACATAAAAATATATACATA [CACACA_site2992] | 11 |
| ATGAGTGCACAAATATATATATATATATATATATAT [CACACA_negctrl_site404] | 11.6 |
| ATAAATATTGGGTGCACACACATAATATATATATAT [CACACA_site2272] | 12.2 |
| CAAAACAAAGTTGCCGCACACAGATACGCACCCAAG [CACACA_site3455] | 11.9 |
| TTTTGTTTTTTCAATGTGCACTTAGGATGTTTTTAT [GTGCAC_site9565] | 10.6 |
| TATAATAAAATTTTTACACACTTTAAAAAAAAAAAA [CACACA_site524] | 6.88 |
| TTTATAAAATATCTTTCACACATTACTATGTATTAT [CACACA_site5148] | 6.83 |
| CAAATATATATTTATTGTACATATTGTTTATATGGT [XGTACX_site5246] | 7.14 |
| TGAATAAATATAAAAGGTACACATATAAATATATAT [XGTACX_site6349] | 7.11 |
| AGTAATAGTTTGTGCACACTCAAGTATATCATATAT [CACACA_site4034] | 9.56 |
| TAAAATTAAATGAAATCATTATTCATTTTTATTTTA [CACACA_negctrl_site1281] | 6.67 |
| CCCCTTAATTAAAGGAGTACTATTTGTGAATAATAT [XGTACX_site4715] | 7.47 |

| Sequence | gcPBM binding intensity (ln) |
| --- | --- |
| ATATAAACAAAGCAGTGCACGTAAACAAAACATATA [CACACA_negctrl_site1076] | 10.4 |
| TAGGCCTTAAATCGTGTGCACTTTTTTTTTTTTTTT | 10.7 |
| TATATGAAGTACACAATACACACTAATTATATATAA [CACACA_site2608] | 7.12 |
| AAAATCTAATATAATGCACACATAAAAAAAAAATCA [CACACA_site8871] | 7.17 |
| CTTAATTTAATGAAATGTACATATAAAAATATTATA [XGTACX_site3303] | 7.11 |
| ATAATGAAAACAAGCACACATACATAAAATAAAATA [CACACA_site3257] | 7.04 |
| AATTTTTTTTTTTTTTTTTCTTTTGTAATAAACCAT [XGTACX_negctrl_site334] | 6.92 |
| TTTCTAATTTATATCACACACATATAAATATAGTAA [CACACA_site6210] | 7.19 |
| ATTATTTTGTTTATTACATGCAGGTGTATATTACAG [TGCATGCA_site723] | 7.2 |
| TTTTTATTTTTTCAGTGTACATTTAAATTATCTTAT [XGTACX_site3905] | 6.98 |
| ACAAAAAAATAAGGTGCACACAAAAAAAAAAAAAAA [CACACA_site8171] | 12 |
| TGTCAATCATATAAATGTACATTTTAAATGAGGTGT [XGTACX_site7391] | 7.36 |
| TACAAAATATATATGACACACATAAAAAAAAGTATA [CACACA_site1373] | 6.96 |
| TTTATAATTTATATCACACACATATATATATAGTAA [CACACA_site8] | 7.05 |
| ACATTTAAAATTTATGCATGTGGTGTTTTGTATATA [TGCATGCA_site534] | 7.26 |
| ATGCAAAATAAAGAAGCACACAAAAATGAAATATAT [CACACA_site9217] | 7.2 |
| CGCACCCACAGACACACACACACATATATATATATA [CACACA_site2202] | 9.47 |
| TCTAACATATCTTTAATACACACTTAAAAAAGTACT [CACACA_site652] | 7.03 |
| AAAAGTATATATTCAGTGCATAGTCTTTAAATATAA [GTGCAC_site9522] | 8.15 |
| ATATATATAATAAACACACACATATACATAGATGTA [CACACA_site5841] | 7.49 |
| TACAAATATATAAAATGTACATATATATACATATTA [XGTACX_site3029] | 6.92 |
| GAAAGAATAAAATAAACATGCAAATAAAACATAAAA [TGCATGCA_site471] | 7.2 |
| TATATATTCATAAAGTGTACATGTTTATATATATAT [XGTACX_site7585] | 8.48 |

| Sequence | gcPBM binding intensity (ln) |
| --- | --- |
| TAATAAAAAAAGTGCACACACATAATATATATATAT [CACACA_site3340] | 10.4 |
| ATACATTCAAAATATACACACATATATATATAATAT [CACACA_site950] | 7.13 |
| AAAAATATAATATAATGTACACAAAAAAAAAAAAAT [XGTACX_site4914] | 7.13 |
| TCACCATATAAACGTGCACACTACAAAAATATATAA [CACACA_site5413] | 11 |
| ATATATATTATCATTGTGCACTTATTTATATACCTT | 10.5 |
| TCTGTATATTTCGCGCGTACGAACAAATTGATAATT [XGTACX_site7965] | 7.11 |
| CTAATCGTGCACAACTGTACATTTGTCAAGGGCAAT [XGTACX_site8662] | 10.4 |
| CGCGCCCAGAAACACACACACACACCGATATATATA [CACACA_site5250] | 7.62 |
| AGTGTTTTTTATAAAGTGCAATATAAAAACAAAATG | 8.59 |
| TCTATTAACTGATGTGCATGTTATAACCTAGAAGTA [TGCATGCA_site359] | 7.42 |
| ACATAAAATTGTTAAAAAATTGTATAAATAATACAT [XGTACX_negctrl_site557] | 6.81 |
| TTAACAAAACATAAGGTGCTTAAAATTTTATATCAC [GTGCAC_site9839] | 7.96 |
| ATATTAAACAAACACACACACATATATATATATATA [CACACA_site3383] | 9.67 |
| TTTTTTTAAATATACACACACATTTATACAGATATA [CACACA_site5811] | 7.12 |
| GGTATACATATTAAATGTACATATTTTAACAATAAG [XGTACX_site4868] | 7.1 |
| TTCTTTGTAGTATATTAACACACAACTGTTTATAAT [CACACA_site9305] | 7.27 |
| TTTATATTTATCCAAAGTACTTTTTAAAAACATACC [XGTACX_site4518] | 7.36 |
| TTCTATATTATATATGCATGTGTTATTCTTATTTTC [TGCATGCA_site92] | 7.15 |
| ACTAATAATTTGTCGGTGCATAAAATTATTTTTATT [GTGCAC_site9840] | 10.7 |
| AAATAAAGAATATAAATACACACTTAAATATATATT [CACACA_site4007] | 6.73 |
| ATAATTATATGATGAGTGCACAATAAAAATATCGTT [GTGCAC_site9920] | 10.7 |
